Bioassay records as filed in PubChem.
Rows were chosen to be rich in hits. Some 3.8% of all compounds tested hit in one or more screens of this group.
ATXN viability – cell viability loss in ATXN counter-screen; S2 cells (HEK-293 line with an ATXN2-luciferase reporter) viability, CellTiter-Fluor protease fluorescence, 24 h; Potency, µM (highest dose often 56.7 µM), hits mostly cytotoxic; actives 0.49% (n = 400,000); also: nearly all actives have a fitted effect of over 40% in size
Nrf2 inh – blocks Nrf2 signaling; A549 ARE-Fluc reporter, luciferase luminescence, 18-24 h; Potency, µM (titrated, usually from 46 µM), inactives show at the highest dose activity change, negative = inhibition, hits mostly inhibitors; actives 2.1% (n = 360,000); also: % is scaled to controls: 0 for no effect and ±100 for the full control effect; nearly all actives have a fitted effect of over 60% in size
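Two sequential reads on A549 ARE_Fluc cells exposed to compound for 18-24 h: a CellTiter-Fluor fluorescence read for viability, then a luciferase luminescence read for Nrf2/ARE activity.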
TGFb inhibitor – blocks TGF-b signaling | HepG2 CAGA-GFP TGF-b/SMAD3 reporter, GFP fluorescence, 18 h; TGF-beta stimulated, 500 pg/mL final | Potency, µM (doses to about 46.1 µM), without a hit: at the highest dose activity, negative = inhibition, actives largely listed as inhibitors | actives 1.2% (n = 410,000) | AID 588855; also: % is scaled to controls: 0 for no effect and ±100 for the full control effect; nearly all actives have a fitted effect of over 65% in size
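Cell-based qHTS in HEPG2 carrying a CAGA-GFP Smad reporter; compounds added before 500 pg/mL final TGF-beta, 18 h incubation at 37 degrees C, GFP fluorescence quantified per cell by imaging cytometry.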
HepG2 tox – counter-screen for TGF-b inhibitors: cytotoxicity in HepG2 cells; HepG2 CAGA-GFP viability, ATP luminescence, 18 h; actives 0.76% (n = 410,000); Potency, µM (doses to about 46.1 µM), without a hit: at the top dose activity change, negative = cytotoxicity, most hits filed as cytotoxic
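HepG2 CAGA-GFP cells (1000/well, DMEM with 1% FBS) received compound, then TGF-beta at 500 pg/mL final, and were incubated 18 hours at 37 degrees C. Viability was read by CellTiter-Glo luminescence. Media-only wells were set as complete cell-killing and DMSO as no toxicity.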
ATXN2 expr inh – inhibitors of ATXN2 expression; Potency, µM (doses to about 57 µM), inactives show top-dose activity change, negative = inhibition, usual class: inhibitors; AID 1745845; HEK-293 ATXN2-luciferase reporter, luminescence, 24 h; actives 0.72% (n = 360,000); also: % is scaled to controls: 0 for no effect and ±100 for the full control effect; nearly all actives have a fitted effect of over 55% in size
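qHTS (up to 57 uM final) was run with 24 h compound exposure of reporter cells at 37 °C. Each well was multiplexed: SteadyGlo luminescence measured ATXN2-luciferase expression after a fluorogenic Gly-Phe-AFC viability readout (25 uM final).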
A549 tox – kills or reduces viability of A549 cells in Nrf2 counter-screen | A549 ARE-Fluc cells, CellTiter-Fluor viability, 18-24 h | Potency, µM (top dose mostly 46 µM), inactives show top-dose activity change, negative = cytotoxicity, hits mostly inhibitors | actives 0.16% (n = 390,000) | AID 504648; also: % is scaled to controls: 0 for no effect and ±100 for the full control effect
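A549 ARE_Fluc cells in 5% FBS OPTI-MEM were exposed to compounds in concentration-response for 18-24 h at 37 deg C. Viability was read by CellTiter-Fluor fluorescence (Ex 405/Em 525) after 30 min, before the luciferase read.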
Starred values were filed as active, the others as inactive; i = inactive; ? = inconclusive; nt = no result given; ! = not active in a repeat; [ ] = another dose, or the depositor's remark. Calls follow the shape of the dose curve; as a rule, active = well fitted curve in the direction sought with a large enough effect; inconclusive = small, poorly fitted or top-dose-only effect, or another doubt; inactive = no such curve, though single readings can be large; an effect the other way counts as inactive or inconclusive. Potency is read from the fitted curve at half-maximal effect.

SMILES | ATXN viability | Nrf2 inh | TGFb inhibitor | HepG2 tox | ATXN2 expr inh | A549 tox
O=C1N/C(=N\N=C\c2ccccn2)SC1Cc1cccc(SC(F)F)c1 (stereo unspecified) | ? | 16µM* | ? | -16% | 18µM* | -19%
CC(=O)c1ccc(N2CCC(c3cc(-c4ccc(Cl)cc4Cl)n[nH]3)CC2)c([N+](=O)[O-])c1 | ? | 16µM* | ? | -29% | ? | ?
COc1ccccc1CNC(=O)c1cnc2c(-c3ccccc3)c(C)nn2c1C | nt | -24% | 9% | 0% | nt | -3%
C=C1CC(C(=O)N/N=C/c2ccccc2)C1 | ? | 12% | 1% | 0% | 4% | -2%
O=C(COC(=O)c1cncc(Br)c1)NC1CCCCCC1 | i | -1% | -10% | -12% | 3% | 1%
Cc1ccc(C(C)C)c(OCC(O)CN(C)Cc2ccccc2)c1 (stereo unspecified) | ? | 0% | 16µM* | -154% | -36% | 0%
O=C(N/N=C/c1sc(N2CCOCC2)nc1-c1ccccc1)c1ccccc1Cl | nt | 1% | 2% | -3% | 0% | 2%
N#CC(C#N)=C(Nc1ccc(F)cc1)SCc1cccc(Br)c1 | ? | 4.1µM* | 1.6µM* | -75% | ? | ?
COC1CCC2(C)C(=CCC3C4CC(O)CC4(C)CCC32)C1 (stereo unspecified) | i | -13% | -17% | 7% | -7% | 18%
Cc1cccc(N2CCN(C(=O)c3ccc4nc(-c5ccco5)c(-c5ccco5)nc4c3)CC2C)c1 (stereo unspecified) | ? | 21µM* | ? | -31% | ? | ?
CCCCNc1c(-c2ccc(OC)c(SC(C)CC)c2)nc2ccc(C)cn12 (stereo unspecified) | 11µM* | ? | 13µM* | 14µM* | 13µM*! | ?
O=C1CSC(=S)N1Cc1cccnc1 | ? | 8% | 7.9µM* | -26% | ? | ?
COc1ccc(NC(=O)Nc2c[nH]c(=O)[nH]c2=O)c(OC)c1 | i | ? | 1% | 2% | 10% | 3%
CCOc1ccc2[nH]c(=O)c(CN(CCN3CCCC3)C(=S)Nc3ccccc3OCC)cc2c1 | ? | 20% | 16µM* | 14µM* | -34% | -5%
CCC(C)c1ccc(NC(=O)c2c([N+](=O)[O-])cnn2CC)cc1 (stereo unspecified) | i | 6% | ? | -5% | 10% | -1%
COc1ccc(-c2nc3ccccn3c2NCc2ccc3c(c2)OCO3)cc1 | i | 30% | 3% | -34% | 18% | 10%
CCc1nnc(NC(=O)c2ccc(S(=O)(=O)N(CC)Cc3ccccc3)cc2)o1 | i | 21µM* | -27% | 10% | -15% | -13%
O=C(Nc1nnc(CSCc2ccc(Cl)cc2)s1)c1cccc([N+](=O)[O-])c1 | i | ? | 13% | 31% | -19% | -16%
CCCCCCCCNCCS(=O)(=O)NCc1ccccc1 | nt | -1% | ? | 16µM* | ? | 2%
CC(C)Cc1ccc(C(C)C(N)=Nc2ccc(O)cc2)cc1 (stereo unspecified) | i | ? | ? | 16µM* | ? | 1%
COc1ccc(-c2csc(NC(=O)Cc3cc(OC)c(OC)c(OC)c3)n2)cc1OC | i | 21µM* | -7% | -22% | -32% | ?
N/C(=N\OC(=O)Nc1ccccc1)c1ncc([N+](=O)[O-])s1 | ? | 0% | 11µM* | 8.9µM* | ? | -21%
Cc1ccc(-n2nc3c(N4CCC(C(=O)NCCc5ccccc5C)CC4)nnc(C)c3c2C)cc1 | ? | ? | 4.5µM*! | 4% | ? | ?
Cc1ccccc1C(=O)Nc1ccc2nc(N3CCCCC3)cc(C)c2c1 | ? | 6%[9.27 µM] | 11% | -24% | -8% | -7%
CCOc1cc(N2CCOCC2)c(OCC)cc1NC(=O)c1cc(-c2ccco2)nc2ccccc12 | ? | 15µM* | -15% | -44% | ? | ?
SMILES | ATXN viability | Nrf2 inh | TGFb inhibitor | HepG2 tox | ATXN2 expr inh | A549 tox
COc1ccc(NC(=O)C2Cc3c(-c4cccc(C(N)=O)c4)ccnc3O2)cc1 (stereo unspecified) | i | nt | 8% | -22% | 10% | nt
CCOc1ccccc1CN1CCC(Oc2ccc(C(=O)NCc3ccccn3)cc2)CC1 | i | ? | 0% | -11% | -15% | -9%
COc1ccc(/C=C/C(=O)Nc2nc(-c3cccs3)ns2)cc1OC | nt | ? | -39% | -48% | nt | -2%
CCN1CCN(C(CNS(=O)(=O)c2ccc(Cl)cc2)c2ccccc2)CC1 (stereo unspecified) | i | 0% | 0% | -12% | -12% | 0%
O=S(=O)(c1ccc(F)cc1)N1CCN(c2nc(-c3cccc(Br)c3)nc3ccccc23)CC1 | nt | -12% | 0% | -35% | nt | -1%
Cc1[nH]c2ccccc2c1C1(O)C(=O)N(Cc2ccccc2)c2ccc(Cl)cc21 (stereo unspecified) | ? | 11% | ? | 16µM* | ? | -3%
O=C(NCCc1ccc(Cl)cc1)c1ccc(CS(=O)(=O)Cc2ccccc2F)o1 | 20µM* | nt | -28% | 1% | ? | -18%
Cc1cccc(Oc2ccc(Cl)cc2N)c1 | i | 29% | -32% | 20µM* | 3% | -4%
COc1ccc(NC(=O)c2nc[nH]c2C(=O)N[C@@H](CC(C)C)C(=O)OC(C)(C)C)cc1 | ? | ? | ? | -78% | ? | -1%
NC(Cc1ccccc1)c1csc(Nc2nccc(C(F)(F)F)n2)n1 (stereo unspecified) | i | nt | 16µM* | 16µM* | ? | nt
O=c1nc(N2CCCC2)nc(N2CCCC2)[nH]1 | i | -1% | -1% | 6% | 4% | 0%
CN(CC(=O)Nc1cccc(F)c1)C(=O)c1cccc(S(=O)(=O)N2CCN(c3ccc(F)cc3)CC2)c1 | i | 16µM* | 13µM* | -29% | ? | ?
Cc1ccc(Cl)cc1-n1ncc2c(NCCc3ccccc3)ncnc21 | ? | nt | ? | -58% | ? | 4%
Cc1ccc(S(=O)(=O)N(CC(O)Cn2c3ccccc3c3ccccc32)c2cccc(C(=O)N(C)C)c2)cc1 (stereo unspecified) | ? | ? | ? | -24% | ? | -19%
CCN(CC)CCNC(=O)C1CCN(S(=O)(=O)c2c(C)noc2/C=C/c2ccccc2F)CC1 | ? | 23% | ? | 14µM*! | 13µM* | 11%
O=C(c1ccco1)N1CCN(c2ncnc3c2[nH]c2ccc(Br)cc23)CC1 | i | 8.2µM* | ? | -42% | ? | -17%
O=C(NCC(c1ccco1)N1CCCCC1)c1ccc([N+](=O)[O-])s1 (stereo unspecified) | i | -10% | 16µM* | -63% | ? | ?
CC(C)(C)c1ccc(C(=O)Nc2ccc(O)c3c(=O)cc(-c4cccc(Cl)c4)oc23)cc1 | i | 29% | 5% | -3% | 8% | 6%
